Test results published in PubChem BioAssay (Tox21).
Results filed as inconclusive are left out. Calls of active or inactive are those of the source. The call rests on the fitted dose curve; in most records, active means well fitted curve in the direction sought with a large enough effect in the repeat runs; inconclusive means weak or mixed curves; inactive means no such curve, though single readings can be large; an effect the other way counts as inactive or inconclusive.

Assays:
[1] = A CellTox Green Cytotoxicity Assay to monitor cytotoxicity in HEK293 cells - 32 hour (AID 1224881); further: nearly all actives have a fitted effect of over 40% in size
In short: (§1)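 Fluorescence from a DNA-binding dye excluded by viable cells was measured repeatedly in the same HEK293 wells (600 cells/well) during continuous compound exposure at 37 C. Each assay gives one read point: 0, 8, 16, 24, 32 or 40 h.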

[2] = A CellTox Green Cytotoxicity Assay to monitor cytotoxicity in HepG2 cells - 0 hour (AID 1224882); further: nearly all actives have a fitted effect of over 35% in size
In short: (§2)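 Real-time cytotoxicity: fluorescence of a cell-impermeant cyanine dye binding DNA of dead HepG2 cells, measured repeatedly (0–40 h) during compound exposure at 37 C. Cells seeded 600/well with reagent, dosed after 5 h.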

[3] = A CellTox Green Cytotoxicity Assay to monitor cytotoxicity in HepG2 cells - 32 hour (AID 1224883); further: nearly all actives have a fitted effect of over 50% in size
In short: as §2

[4] = A CellTox Green Cytotoxicity Assay to monitor cytotoxicity in HEK293 cells - 8 hour (AID 1224884); further: nearly all actives have a fitted effect of over 35% in size
In short: as §1

[5] = qHTS RealTime-Glo MT Cell Viability Assay in HEK293 cells - 24 hour (AID 1224886); further: top concentration of the series differs between compounds; nearly all actives have a fitted effect of over 50% in size
In short: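 Reads taken at 0, 8, 16, 24, 32 and 40 h from the same wells. HEK293 cells (600/well) carried RealTime-Glo reagents from seeding, with compound added after a 5 h settle at 37 C.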

[6] = qHTS RealTime-Glo MT Cell Viability Assay in HEK293 cells - 8 hour (AID 1224887); further: top concentration of the series differs between compounds; nearly all actives have a fitted effect of over 50% in size
In short: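 Luminescence, which tracks viable cell number through reduction of the prosubstrate to a NanoLuc substrate, was read over continuous 37 C culture. Cells (600/well) were premixed with reagent and rested 5 h before 23 nL of compound in DMSO was pinned.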

[7] = A CellTox Green Cytotoxicity Assay to monitor cytotoxicity in HEK293 cells - 16 hour (AID 1224888); further: nearly all actives have a fitted effect of over 35% in size
In short: as §1

[8] = qHTS RealTime-Glo MT Cell Viability Assay in HepG2 cells - 0 hour (AID 1224889); further: nearly all actives have a fitted effect of over 50% in size
In short: (§3)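 HepG2 suspension premixed with RealTime-Glo reagents is plated at 600 cells per well and left 5 h at 37 C/5% CO2. Compounds in DMSO then go in, and bioluminescence reflecting viable cell number is recorded over 40 h.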

[9] = A CellTox Green Cytotoxicity Assay to monitor cytotoxicity in HepG2 cells - 8 hour (AID 1224890); further: nearly all actives have a fitted effect of over 45% in size
In short: as §2

[10] = qHTS RealTime-Glo MT Cell Viability Assay in HepG2 cells - 16 hour (AID 1224885); further: nearly all actives have a fitted effect of over 50% in size
In short: as §3
On the % scale 0 is the no-effect control and ±100 the full control effect.

C=CCc1ccccc1O
inactive: Potency [1] | Potency [2] | Potency [3] | Potency [4] | Potency [5] | Potency [6] | Potency [7] | outcome [8] | Potency [9]

C[C@]12C=CC3=C4CCC(=O)C=C4CC[C@H]3[C@@H]1CC[C@@H]2O
inactive: Potency [1] | Potency [2] | Potency [3] | Potency [4] | Potency [10] | Potency [5] | Potency [7] | outcome [8] | Potency [9]

CCOP(=O)(O)C(N)=O
inactive: Potency [1] | Potency [2] | Potency [3] | Potency [4] | Potency [5] | Potency [6] | Potency [7] | outcome [8] | Potency [9]

Nc1ccc2c(c1)Cc1ccccc1-2
inactive: Potency [1] | Potency [2] | Potency [3] | Potency [4] | Potency [10] | Potency [6] | Potency [7] | outcome [8] | Potency [9]

C[N+]1(CCF)[C@@H]2CC[C@H]1CC(OC(=O)C(O)(c1ccccc1)c1ccccc1)C2 (stereo partly drawn)
inactive: Potency [1] | Potency [2] | Potency [3] | Potency [4] | Potency [5] | Potency [6] | Potency [7] | outcome [8]

CC(C)(C)N(NC(=O)c1ccc(Cl)cc1)C(=O)c1ccccc1
inactive: Potency [1] | Potency [2] | Potency [3] | Potency [4] | Potency [10] | Potency [6] | Potency [7] | outcome [8] | Potency [9]

CC(O)CN1CCN(CC(=O)[O-])CCN(CC(=O)[O-])CCN(CC(=O)[O-])CC1.[Gd+3] (stereo not drawn)
inactive: Potency [1] | Potency [2] | Potency [3] | Potency [4] | Potency [5] | Potency [6] | Potency [7] | outcome [8] | Potency [9]

COC1=CC(=O)O[C@@H](/C=C/c2ccc3c(c2)OCO3)C1
inactive: Potency [1] | Potency [2] | Potency [3] | Potency [4] | Potency [5] | Potency [6] | Potency [7] | outcome [8] | Potency [9]

CC(C)CCCCCCCOC(=O)c1ccccc1C(=O)OCCCCCCCC(C)C
inactive: Potency [1] | Potency [2] | Potency [3] | Potency [4] | Potency [5] | Potency [6] | Potency [7] | outcome [8] | Potency [9]

CC(CC(C(N)=O)(c1ccccc1)c1ccccc1)N(C)C (stereo not drawn)
inactive: Potency [1] | Potency [2] | Potency [3] | Potency [4] | Potency [10] | Potency [5] | Potency [7] | outcome [8] | Potency [9]

SCc1ccccc1
inactive: Potency [1] | Potency [2] | Potency [3] | Potency [4] | Potency [10] | Potency [5] | Potency [7] | outcome [8] | Potency [9]

CCCCCBr
inactive: Potency [1] | Potency [2] | Potency [3] | Potency [4] | Potency [10] | Potency [7] | outcome [8] | Potency [9]

CCCC[N+](CCCC)(CCCC)CCCC
inactive: Potency [1] | Potency [2] | Potency [3] | Potency [4] | Potency [10] | Potency [7] | outcome [8] | Potency [9]

CCCCCCCCCCCCN=C(N)N
inactive: cytotoxicity increase [1] 11.7% [at 2.72 µM] | cytotoxicity [2] -4.6% [at 2.72 µM] | cytotoxicity increase [3] -4.96% [at 2.72 µM] | cytotoxicity increase [4] 4.34% [at 2.72 µM] | activity change, negative = cytotoxic [10] -5.38% [at 2.72 µM] | activity change [7] 7.85% [at 2.72 µM, active compounds read high] | activity change, negative = cytotoxicity [8] 5.28% [at 2.72 µM]

CC(Oc1cccc(Cl)c1)C(=O)O (stereo not drawn)
inactive: Potency [1] | Potency [2] | Potency [3] | Potency [4] | Potency [5] | Potency [6] | Potency [7] | outcome [8] | Potency [9]

COc1cc(CC#N)cc(OC)c1OC
inactive: Potency [1] | Potency [2] | Potency [3] | Potency [4] | Potency [5] | Potency [6] | Potency [7] | outcome [8] | Potency [9]

O=[N+]([O-])O[C@H]1CO[C@H]2[C@@H]1OC[C@H]2O[N+](=O)[O-]
inactive: Potency [1] | Potency [2] | Potency [3] | Potency [4] | Potency [5] | Potency [6] | Potency [7] | outcome [8] | Potency [9]
